Experimental data published in PubChem BioAssay (NCI).
This is part of a sample that, as a whole, favours compounds with a hit. Of some 83,000 tested, about 20% had one in any assay.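 Results are percent growth after 48 hours of single-concentration exposure. 100 means growth as in untreated cells, lower positive values show inhibition; negative values down to -100 show cell death.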 Activity calls are given as the source filed them. How the source made its calls: active means growth percent below 10; inactive means the rest.

Legend:
Experiment in all cases: NCI-60 one-dose screen, 48 h (100 = growth as untreated, 0 = no growth, -100 = all killed)
Settings in all cases: 10 µM
EKVX NSCLC = test system: EKVX NSCLC
SN12C renal = test system: SN12C renal
UO-31 renal = test system: UO-31 renal
TK-10 renal = test system: TK-10 renal
ACHN renal = test system: ACHN renal
CAKI-1 renal = test system: CAKI-1 renal
A498 renal = test system: A498 renal
MOLT-4 leukemia = test system: MOLT-4 leukemia
SR leukemia = test system: SR leukemia
RPMI-8226 leukemia = test system: RPMI-8226 leukemia
OVCAR-8 ovarian = test system: OVCAR-8 ovarian
OVCAR-5 ovarian = test system: OVCAR-5 ovarian
SK-OV-3 ovarian = test system: SK-OV-3 ovarian
IGROV1 ovarian = test system: IGROV1 ovarian
OVCAR-3 ovarian = test system: OVCAR-3 ovarian
NCI/ADR-RES ovarian = test system: NCI/ADR-RES ovarian
T-47D breast = test system: T-47D breast
OVCAR-4 ovarian = test system: OVCAR-4 ovarian
HS 578T breast = test system: HS 578T breast
CCRF-CEM leukemia = test system: CCRF-CEM leukemia

Measured: growth

CN1CCC2(CC1)NC(=O)c1c(c3ccc(Cl)c(Cl)c3n1C)C2C#N (stereo not given)
inactive: EKVX NSCLC 89% | SN12C renal 64.3% | UO-31 renal 61.7% | TK-10 renal 98.7% | ACHN renal 73.9% | A498 renal 59.8% | MOLT-4 leukemia 64.1% | SR leukemia 39.4% | RPMI-8226 leukemia 80.4% | OVCAR-8 ovarian 80.8% | OVCAR-5 ovarian 67.7% | SK-OV-3 ovarian 86.1% | IGROV1 ovarian 73.4% | OVCAR-3 ovarian 76% | NCI/ADR-RES ovarian 82.4% | T-47D breast 81.3%
active: CAKI-1 renal -26.4%

O=[N+]([O-])c1cccc(-c2ncc(-c3ccc(Cl)cc3Cl)[nH]2)c1
active: ACHN renal -2.82% | SR leukemia -36.6% | RPMI-8226 leukemia -8.35%
inactive: EKVX NSCLC 91.5% | SN12C renal 80.9% | UO-31 renal 60.4% | TK-10 renal 20.1% | CAKI-1 renal 100% | A498 renal 104% | MOLT-4 leukemia 22.1% | OVCAR-8 ovarian 83.5% | OVCAR-5 ovarian 117% | OVCAR-4 ovarian 70% | SK-OV-3 ovarian 115% | IGROV1 ovarian 26.6% | OVCAR-3 ovarian 59.8% | HS 578T breast 44.9% | NCI/ADR-RES ovarian 97.2%

O=C1OCC2=C1C(c1cccc(Br)c1)c1cc3c(cc1N2CCO)CCC3 (stereo not given)
active: A498 renal -11.2% | CCRF-CEM leukemia 8.55% | OVCAR-3 ovarian -62.5% | HS 578T breast 6.91% | NCI/ADR-RES ovarian -5.39%
inactive: EKVX NSCLC 47.7% | SN12C renal 21.2% | UO-31 renal 33.9% | TK-10 renal 62.6% | ACHN renal 20.9% | CAKI-1 renal 20.8% | MOLT-4 leukemia 14.1% | SR leukemia 28.5% | RPMI-8226 leukemia 19% | OVCAR-4 ovarian 54.6% | SK-OV-3 ovarian 28.8% | IGROV1 ovarian 20.3% | T-47D breast 71.5%

CN1CCCNc2c(c(=O)c2=O)NCCCN(C)CCCNc2c(c(=O)c2=O)NCCCN(C)CCCNc2c(c(=O)c2=O)NCCCN(C)CCCNc2c(c(=O)c2=O)NCCCN(C)CCCNc2c(c(=O)c2=O)NCCCN(C)CCCNc2c(c(=O)c2=O)NCCCN(C)CCCNc2c(c(=O)c2=O)NCCC1
inactive: EKVX NSCLC 61.7% | SN12C renal 33.3% | UO-31 renal 17.2% | TK-10 renal 27.1% | ACHN renal 43.3% | CAKI-1 renal 54.1% | A498 renal 72.5% | OVCAR-8 ovarian 18.9% | OVCAR-5 ovarian 99.6% | OVCAR-4 ovarian 66.5% | SK-OV-3 ovarian 29.4% | IGROV1 ovarian 47.6% | OVCAR-3 ovarian 35.9% | HS 578T breast 85% | NCI/ADR-RES ovarian 64.9% | T-47D breast 14.7%

CN(C)CCNC(=O)c1cccn2c(=O)c3cc4ccccc4cc3nc12
inactive: EKVX NSCLC 16.1% | UO-31 renal 18.2% | ACHN renal 14.7% | OVCAR-5 ovarian 29.6% | SK-OV-3 ovarian 19.5% | IGROV1 ovarian 19.3%
active: SN12C renal 7.89% | TK-10 renal -29% | CAKI-1 renal -2.45% | A498 renal -56.7% | MOLT-4 leukemia -27.2% | SR leukemia -29.9% | RPMI-8226 leukemia -29.2% | OVCAR-8 ovarian -9.49% | OVCAR-4 ovarian -3.24% | OVCAR-3 ovarian -15.3% | HS 578T breast -14.5% | NCI/ADR-RES ovarian 5.94% | T-47D breast 5.57%

O=c1c2ccccc2nc(SCCN2CCCCC2)n1CCc1ccccc1
inactive: EKVX NSCLC 70.7% | SN12C renal 81.5% | UO-31 renal 57.2% | TK-10 renal 97.2% | ACHN renal 102% | CAKI-1 renal 73.9% | A498 renal 83.1% | OVCAR-8 ovarian 95.9% | OVCAR-5 ovarian 88.7% | OVCAR-4 ovarian 86.7% | SK-OV-3 ovarian 92.6% | IGROV1 ovarian 78.7% | OVCAR-3 ovarian 94.1% | HS 578T breast 93.9% | NCI/ADR-RES ovarian 87.6% | T-47D breast 65.5%

CC[C@H]1CCC/C=C/[C@@H]2C[C@H](O)C[C@H]2[C@H](O)/C=C/C(=O)O1
inactive: OVCAR-4 ovarian 29% | SK-OV-3 ovarian 21.3% | HS 578T breast 13.7%
active: EKVX NSCLC -1.36% | SN12C renal 3.46% | UO-31 renal -9.94% | TK-10 renal -48% | ACHN renal 0.373% | CAKI-1 renal -0.599% | A498 renal -45.3% | MOLT-4 leukemia 0.81% | SR leukemia 2.29% | RPMI-8226 leukemia -3.82% | OVCAR-8 ovarian 0.0361% | OVCAR-5 ovarian 7.93% | IGROV1 ovarian -2.68% | OVCAR-3 ovarian -58.5% | NCI/ADR-RES ovarian 2.15% | T-47D breast -81.1%

COC(=O)C(=C\c1ccc2c(c1)OCO2)/C(=C/c1ccc2c(c1)OCO2)C(=O)OC
inactive: EKVX NSCLC 97% | SN12C renal 112% | UO-31 renal 90.3% | TK-10 renal 100% | ACHN renal 94.3% | CAKI-1 renal 94.7% | A498 renal 106% | MOLT-4 leukemia 105% | SR leukemia 98.8% | RPMI-8226 leukemia 98.7% | OVCAR-8 ovarian 103% | OVCAR-5 ovarian 98.9% | OVCAR-4 ovarian 106% | SK-OV-3 ovarian 105% | IGROV1 ovarian 87.1% | HS 578T breast 106% | NCI/ADR-RES ovarian 96.4% | T-47D breast 89.2%

COc1cc(/C=C2\Oc3cc(OCC(=O)c4ccccc4)ccc3C2=O)cc(OC)c1OC
inactive: EKVX NSCLC 108% | SN12C renal 109% | UO-31 renal 67.6% | TK-10 renal 151% | ACHN renal 89.6% | CAKI-1 renal 119% | A498 renal 105% | CCRF-CEM leukemia 73.2% | MOLT-4 leukemia 91% | RPMI-8226 leukemia 107% | OVCAR-8 ovarian 109% | OVCAR-5 ovarian 136% | OVCAR-4 ovarian 109% | SK-OV-3 ovarian 120% | IGROV1 ovarian 55.1% | OVCAR-3 ovarian 110% | HS 578T breast 107% | NCI/ADR-RES ovarian 97.2% | T-47D breast 73.6%

COc1cc2nc(Nc3cccc(C(=O)O)c3)nc(N)c2cc1OC
inactive: EKVX NSCLC 95.2% | SN12C renal 95.4% | UO-31 renal 78.3% | TK-10 renal 108% | ACHN renal 93.9% | CAKI-1 renal 93.7% | A498 renal 117% | MOLT-4 leukemia 12.8% | SR leukemia 105% | RPMI-8226 leukemia 307% | OVCAR-8 ovarian 105% | OVCAR-5 ovarian 114% | OVCAR-4 ovarian 103% | SK-OV-3 ovarian 107% | IGROV1 ovarian 16.4% | OVCAR-3 ovarian 101% | HS 578T breast 93.4% | NCI/ADR-RES ovarian 133% | T-47D breast 105%

CC1CN(Cc2ccccc2)C(=O)NC1=O (stereo not given)
inactive: EKVX NSCLC 121% | SN12C renal 91.1% | UO-31 renal 85.7% | TK-10 renal 104% | ACHN renal 109% | CAKI-1 renal 116% | A498 renal 121% | CCRF-CEM leukemia 103% | MOLT-4 leukemia 94.2% | SR leukemia 101% | OVCAR-8 ovarian 103% | OVCAR-5 ovarian 115% | OVCAR-4 ovarian 123% | SK-OV-3 ovarian 111% | IGROV1 ovarian 124% | OVCAR-3 ovarian 135% | HS 578T breast 108% | NCI/ADR-RES ovarian 107% | T-47D breast 97.2%

COc1cc(Cc2cc(-c3ccc(Cl)cc3)n[nH]c2=O)ccc1O
inactive: SN12C renal 98% | UO-31 renal 83.9% | TK-10 renal 157% | ACHN renal 109% | CAKI-1 renal 132% | A498 renal 104% | RPMI-8226 leukemia 47.9% | OVCAR-8 ovarian 92.6% | OVCAR-5 ovarian 115% | SK-OV-3 ovarian 98.6% | IGROV1 ovarian 112% | OVCAR-3 ovarian 96.1% | HS 578T breast 73.2% | NCI/ADR-RES ovarian 126% | T-47D breast 91%
active: EKVX NSCLC -26% | MOLT-4 leukemia -59.9% | SR leukemia -35.7%

c1ccc([C@H]2CN3CCSC3=N2)cc1
inactive: EKVX NSCLC 98.3% | SN12C renal 109% | UO-31 renal 88.2% | TK-10 renal 112% | ACHN renal 107% | CAKI-1 renal 93.6% | A498 renal 85% | CCRF-CEM leukemia 99.1% | MOLT-4 leukemia 98.5% | SR leukemia 103% | RPMI-8226 leukemia 110% | OVCAR-5 ovarian 87.2% | SK-OV-3 ovarian 107% | OVCAR-3 ovarian 111% | HS 578T breast 85.7% | NCI/ADR-RES ovarian 103% | T-47D breast 99.6%

CCOC(=O)CCC(NC(=O)c1ccc(N)cc1)C(=O)OCC (stereo not given)
inactive: EKVX NSCLC 121% | SN12C renal 103% | UO-31 renal 76.9% | TK-10 renal 102% | ACHN renal 95.3% | CAKI-1 renal 123% | A498 renal 112% | MOLT-4 leukemia 114% | SR leukemia 121% | OVCAR-8 ovarian 105% | OVCAR-5 ovarian 89.6% | OVCAR-4 ovarian 95.7% | SK-OV-3 ovarian 109% | IGROV1 ovarian 105% | OVCAR-3 ovarian 106% | HS 578T breast 113% | NCI/ADR-RES ovarian 102% | T-47D breast 101%

CCCCOC(=O)Oc1ccc(C(=O)Oc2ccc(OCC)cc2)cc1
active: CCRF-CEM leukemia 8.77%
inactive: EKVX NSCLC 98% | SN12C renal 95.3% | UO-31 renal 85.6% | TK-10 renal 117% | ACHN renal 90.2% | CAKI-1 renal 87.1% | MOLT-4 leukemia 111% | SR leukemia 107% | RPMI-8226 leukemia 74.6% | OVCAR-8 ovarian 99.1% | OVCAR-5 ovarian 94.3% | OVCAR-4 ovarian 87.9% | SK-OV-3 ovarian 111% | IGROV1 ovarian 105% | OVCAR-3 ovarian 98.6%

COc1ccc(CN2CCC(N3CCCC3=O)c3cc(Cl)ccc32)cc1 (stereo not given)
inactive: EKVX NSCLC 106% | SN12C renal 99.5% | UO-31 renal 73.6% | TK-10 renal 108% | ACHN renal 101% | CAKI-1 renal 114% | A498 renal 111% | MOLT-4 leukemia 83% | SR leukemia 84.2% | OVCAR-8 ovarian 104% | OVCAR-5 ovarian 93.3% | OVCAR-4 ovarian 95.3% | SK-OV-3 ovarian 105% | IGROV1 ovarian 104% | OVCAR-3 ovarian 120% | HS 578T breast 99.3% | NCI/ADR-RES ovarian 90.2% | T-47D breast 89.5%
